The source of these data is the supplement of paper PMC3414501.

Where a name gives a salt, the structure may show the parent alone.

Assay [1] concerns S. cerevisiae SK1 pCDA2-eGFP (USY613), sporulating. Kind of assay: CDA2-GFP sporulation assay sensitivity score (z-score vs DMSO controls); higher = stronger inhibition of sporulation, active = hit call of the paper.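 Also: active if sensitivity score above 5.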
In assay [2] the test system is S. cerevisiae AD1-9 (efflux-pump deficient), vegetative growth in YPD. Kind of assay: growth sensitivity score (doubling time z-score vs DMSO controls); higher = slower growth, strongly negative scores also mark growth inhibition (complete suppression), active = hit call of the paper. In short, it runs like this:
(§1)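 Yeast (Saccharomyces cerevisiae BY4741 and AD1-9) was grown in rich medium in microtiter plates from a starting OD600 of 0.065, with optical density read every 15 min over 24 hours. The growth sensitivity score was the difference between compound and solvent-only means, divided by the solvent-only standard deviation. Every experiment had eight solvent-only wells.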

Assay [3] has as its system S. cerevisiae BY4741 (wild-type), vegetative growth in YPD. Described as above. In short, it runs like this:
as §1

Setting [4] is: stock concentration (mM, diluted 1:100): 10.
Where [5] appears, read: stock concentration (mM, diluted 1:100): 9.
[6] abbreviates: stock concentration (mM, diluted 1:100): 10.1.
The mark [7] stands for this setting: stock concentration (mM, diluted 1:100): 11.3.
Where [8] appears, read: stock concentration (mM, diluted 1:100): 7.3.
Where [9] appears, read: stock concentration (mM, diluted 1:100): 8.7.
Setting [10] is: stock concentration (mM, diluted 1:100): 19.9.

Turning to `O=C1CN=C(c2ccccc2)c2cc([N+](=O)[O-])ccc2N1` [Nitrazepam], the “CDA2-GFP sporulation assay sensitivity score” value in assay [1] (setting [4]) is -0.69 (inactive). Besides, the growth sensitivity score is 8.16 (active) in assay [2] (setting [4]) and 2.01 (active) in assay [3] (setting [4]).
For the compound `c1ccc(Cn2ccnc2)cc1` [1-Benzylimidazole], the “CDA2-GFP sporulation assay sensitivity score” value in assay [1] (setting [4]) is 2.48 (inactive). For the same compound, the figures for the growth sensitivity score in assay [2] (setting [4]) and in assay [3] (setting [4]) were -1.25 (inactive) and -1.22 (inactive), respectively.
`CC(C)CC(N(C)C)C1(c2ccc(Cl)cc2)CCC1` (centres undefined) [Sibutramine hydrochloride]: in assay [1] (setting [4]), the “CDA2-GFP sporulation assay sensitivity score” value was 8.57 (inactive). Moreover, the growth sensitivity score was 6.62 (active) in assay [2] (setting [4]) and 1.85 (inactive) in assay [3] (setting [4]).
For `Cc1ncc2n1-c1ccc(Cl)cc1C(c1ccccc1F)=NC2` [Midazolam hydrochloride], in assay [1] (setting [5]), the “CDA2-GFP sporulation assay sensitivity score” value was 6.54 (active). Moreover, the growth sensitivity score is 12.1 (active) in assay [2] (setting [5]) and 0.95 (inactive) in assay [3] (setting [5]).
Regarding `COc1cccc(C2(O)CCCCC2CN(C)C)c1` (centres undefined) [Tramadol], the “CDA2-GFP sporulation assay sensitivity score” value in assay [1] (setting [4]) was 0.06 (inactive). Also, the growth sensitivity score in assay [2] (setting [4]) is -0.93 (inactive); in assay [3] (setting [4]) it was -0.39 (inactive).
In the same order, the values of `C[C@]12CC[C@H](O)CC1=CC[C@@H]1[C@@H]2CC[C@]2(C)C(=O)CC[C@@H]12` [Dehydroepiandrosterone] are 15.7 (active), 70.9 (active) and 7.64 (active).
With `C=C(C)CN1CC[C@]23c4c5ccc(O)c4O[C@H]2c2[nH]c4ccccc4c2C[C@@]3(O)C1C5`, the “CDA2-GFP sporulation assay sensitivity score” value in assay [1] (setting [6]) was 4.94 (inactive). Further, the growth sensitivity score in assay [2] (setting [6]) was 11.1 (active); in assay [3] (setting [6]), 0.61 (inactive).
In the case of `C[C@]12CC[C@H](O)CC1=CC[C@@H]1[C@@H]2CC[C@@]2(C)[C@H]1CC[C@]2(C)O` [Methylandrostenediol], the “CDA2-GFP sporulation assay sensitivity score” value in assay [1] (setting [6]) was 0.44 (inactive). Also, the growth sensitivity score in assay [2] (setting [6]) is 15.1 (active); in assay [3] (setting [6]), 0.35 (inactive).
In the case of `CC(C)CC(N(C)C)C1(c2ccc(Cl)cc2)CCC1` (centres undefined) [Sibutramine], the “CDA2-GFP sporulation assay sensitivity score” value in assay [1] (setting [7]) is 3.27 (inactive). Also, the growth sensitivity score in assay [2] (setting [7]) is 5.47 (active); in assay [3] (setting [7]), 3.69 (active).
As to `CN1C(=O)COc2c(C(=O)NC3CN4CCC3CC4)cc(Cl)cc21` (centres undefined) [Azasetron], the results for the growth sensitivity score in assay [2] (setting [4]) and in assay [3] (setting [4]) were -0.58 (inactive) and -0.56 (inactive), respectively.
On to `COc1cc(N)c(Cl)cc1C(=O)NC1CN2CCC1CC2` (centres undefined) [Zacopride], for which the “CDA2-GFP sporulation assay sensitivity score” value in assay [1] (setting [4]) is 2.91 (inactive). Also, the growth sensitivity score was -2.46 in assay [2] (setting [4]) and -1.3 (inactive) in assay [3] (setting [4]).
As to `OC1CCCCC1N1CCC(c2ccccc2)CC1` (centres undefined) [Vesamicol hydrochloride], in assay [1] (setting [4]), the “CDA2-GFP sporulation assay sensitivity score” value was 1.08 (inactive). The growth sensitivity score in assay [2] (setting [4]) was -0.57 (inactive); in assay [3] (setting [4]), -0.16 (inactive).
On to `CN1[C@@H]2CC(OC(=O)[C@H](CO)c3ccccc3)C[C@H]1[C@@H]1O[C@@H]12` (some centres undefined), for which the “CDA2-GFP sporulation assay sensitivity score” value in assay [1] (setting [8]) was -0.1 (inactive). Further, the growth sensitivity score in assay [2] (setting [8]) is -1.56 (inactive); in assay [3] (setting [8]) it was -0.06 (inactive).
Consider `CCOC(=O)c1cncn1[C@H](C)c1ccccc1` [Etomidate], for which the “CDA2-GFP sporulation assay sensitivity score” value in assay [1] (setting [6]) was 6.33 (active). Also, the growth sensitivity score was 7.78 (active) in assay [2] (setting [6]) and 2.21 (active) in assay [3] (setting [6]).
In the case of `NC1=NC(=O)C(c2ccccc2)O1` (centres undefined) [Pemoline], the “CDA2-GFP sporulation assay sensitivity score” value in assay [1] (setting [4]) was 0.99 (inactive). Moreover, the values for the growth sensitivity score in assay [2] (setting [4]) and in assay [3] (setting [4]) were 0.67 (inactive) and -1.83 (inactive), respectively.
Regarding `CC(=O)O[C@H]1C[C@@H]2CC[C@@H]3[C@H](CC[C@@]4(C)[C@H]3C[C@H]([N+]3(C)CCCCC3)[C@@H]4OC(C)=O)[C@@]2(C)C[C@@H]1[N+]1(C)CCCCC1` [Pancuronium], the “CDA2-GFP sporulation assay sensitivity score” value in assay [1] (setting [9]) was 2.51 (inactive). Further, the figures for the growth sensitivity score in assay [2] (setting [9]) and in assay [3] (setting [9]) were -8.57 and -0.39 (inactive), respectively.
For `C[C@]12CCC(=O)C=C1CC[C@@H]1[C@@H]2CC[C@@]2(C)[C@H]1CC[C@]2(C)O` [Methyltestosterone], the “CDA2-GFP sporulation assay sensitivity score” value in assay [1] (setting [4]) is 3.87 (inactive). For the same compound, the values for the growth sensitivity score in assay [2] (setting [4]) and in assay [3] (setting [4]) were 32.3 (active) and 3.83 (active), respectively.
As to `CC[C@@H]1C=CC=CC[C@H](C)[C@@H](O)[C@@H](C)C(=O)[C@H](C)[C@@H](O)[C@H](C)C(=O)[C@H](C)[C@@H](O)[C@H](C)C=CC(=O)O[C@H]2[C@@H](C)[C@@H](CC1)O[C@@]1(CC[C@@H](C)[C@@H](C[C@H](C)O)O1)[C@@H]2C` [Oligomycin c], the “CDA2-GFP sporulation assay sensitivity score” value in assay [1] (setting [4]) was -1.43 (inactive). For the same compound, the growth sensitivity score in assay [2] (setting [4]) is 0.66 (inactive); in assay [3] (setting [4]), 1.53 (inactive).
Turning to `CNCC(O)c1ccc(O)cc1` (centres undefined) [Synephrine], in assay [1] (setting [4]), the “CDA2-GFP sporulation assay sensitivity score” value was 4.04 (inactive). For the same compound, the growth sensitivity score in assay [2] (setting [4]) is 0.18 (inactive); in assay [3] (setting [4]), -1.07 (inactive).
Turning to `CCCN1C[C@H](CSC)C[C@@H]2c3cccc4[nH]cc(c34)C[C@H]21` [Pergolide mesylate], the growth sensitivity score is 3.13 (active) in assay [2] (setting [4]) and 2.05 (active) in assay [3] (setting [4]).
On to `CCCCC/C=C\C/C=C\C/C=C\C/C=C\CCCC(=O)Nc1ccc(O)cc1`, for which, in assay [1] (setting [4]), the “CDA2-GFP sporulation assay sensitivity score” value is -4.74 (inactive). In addition, in assay [3] (setting [4]), the growth sensitivity score is 2.55 (active).
On to `Oc1ccc2c3c1O[C@H]1[C@@H](O)CC[C@@]4(O)[C@@H](C2)N(CC2CCC2)CC[C@]314` [Nalbuphine], for which, in assay [1] (setting [4]), the “CDA2-GFP sporulation assay sensitivity score” value was -0.4 (inactive). The figures for the growth sensitivity score in assay [2] (setting [4]) and in assay [3] (setting [4]) were -1.74 (inactive) and -0.96 (inactive), respectively.
As for `Cc1ccc(-c2nc3ccc(C)cn3c2CC(=O)N(C)C)cc1` [Zolpidem tartrate], the “CDA2-GFP sporulation assay sensitivity score” value in assay [1] (setting [10]) was 1.79 (inactive). The figures for the growth sensitivity score in assay [2] (setting [10]) and in assay [3] (setting [10]) were -1.48 (inactive) and -0.6 (inactive), respectively.
Consider `CC(NC(C)(C)C)C(=O)c1cccc(Cl)c1` (centres undefined) [Amfebutamone hydrochloride], for which the “CDA2-GFP sporulation assay sensitivity score” value in assay [1] (setting [6]) was 0.84 (inactive). Further, the growth sensitivity score in assay [2] (setting [6]) is 0.01 (inactive); in assay [3] (setting [6]), -0.7 (inactive).
On to `N=C(NCc1ccc(Cl)cc1)SCCCc1c[nH]cn1` [Clobenpropit], for which the “CDA2-GFP sporulation assay sensitivity score” value in assay [1] (setting [4]) is 1.25 (inactive). Also, the growth sensitivity score is 0.21 (inactive) in assay [2] (setting [4]) and 0.09 (inactive) in assay [3] (setting [4]).
In the case of `CC(O)(CS(=O)(=O)c1ccc(F)cc1)C(=O)Nc1ccc(C#N)c(C(F)(F)F)c1` (centres undefined) [Bicalutamide], the “CDA2-GFP sporulation assay sensitivity score” value in assay [1] (setting [4]) was 0.41 (inactive). Also, in assay [3] (setting [4]), the growth sensitivity score was 0.66 (inactive).
Turning to `COc1ccc2[nH]cc(C3=CCNCC3)c2c1`, the growth sensitivity score in assay [2] (setting [6]) was -2.3; in assay [3] (setting [6]) it was -0.36 (inactive).
Turning to `C[N+]1(CCC(C(N)=O)(c2ccccc2)c2ccccc2)CCCCC1` [Fenpiverinium bromide], in assay [1] (setting [6]), the “CDA2-GFP sporulation assay sensitivity score” value was 0.3 (inactive). In addition, the growth sensitivity score in assay [2] (setting [6]) was -1.25 (inactive); in assay [3] (setting [6]) it was -1.06 (inactive).
